High-throughput results (PubChem)
D2 PAM-1 – positive allosteric modulators of human D2 dopamine receptor; P14416; HEK293 T-REx D2, calcium flux, EC20 dopamine potentiation; potentiation, % at 10 µM; actives 0.34% (n = 340,000); AID 485347;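 active means potentiation over 3 SD above the plate norm, cut at about 30% in these data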; further: 0% is about no effect
Target sequence (P14416 whole entry, looked up): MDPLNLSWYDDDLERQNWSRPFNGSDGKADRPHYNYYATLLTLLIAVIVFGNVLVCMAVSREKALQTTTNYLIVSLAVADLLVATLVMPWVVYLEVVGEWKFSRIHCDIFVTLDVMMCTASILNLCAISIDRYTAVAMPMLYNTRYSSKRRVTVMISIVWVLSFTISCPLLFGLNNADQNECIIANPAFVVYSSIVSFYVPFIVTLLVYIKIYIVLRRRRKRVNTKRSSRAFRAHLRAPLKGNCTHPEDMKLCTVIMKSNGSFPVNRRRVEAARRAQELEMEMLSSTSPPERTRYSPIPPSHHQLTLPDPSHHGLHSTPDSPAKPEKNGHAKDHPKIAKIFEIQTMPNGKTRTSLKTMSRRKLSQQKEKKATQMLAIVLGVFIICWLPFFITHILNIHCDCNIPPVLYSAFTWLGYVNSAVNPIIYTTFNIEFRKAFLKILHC
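Using a no-wash calcium dye in inducible, force-coupled HEK293 Trex cells expressing D2, we tracked fluorescence each second for 180 s after compound, then for 180 s after EC20 dopamine to detect augmented signalling.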
D2 PAM-2 – potentiates the human D2 dopamine receptor allosterically. P14416. DiscoveRx D2 beta-arrestin cells, luminescence, 90 min; 100% = 57 uM dopamine signal. potentiation, % (no concentration beside the values). actives 0.23% (n = 360,000); in the data active means potentiation above about 50%; inconclusive means mostly about 30% to 49%
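D2 cells co-treated with compound plus 50 nM dopamine (EC20) for 90 min at 37 deg C to detect potentiation. Beta-arrestin recruitment was read as enzyme-fragment luminescence after 1 h at ambient temperature. Full response was set by 57 uM dopamine.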
D2 antag – antagonizes the human D2 dopamine receptor | P14416 | HEK293 TREx D2 cells, calcium flux, dopamine EC80 | inhibition, % at 10 µM | actives 2% (n = 340,000) | AID 485344; in the data active means inhibition above about 30%; inactive means below that, where a call was filed; further: 0% is about no effect
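Calcium flux kinetic readout in an inducible HEK293 TREx D2 line plated overnight at 30 C. After 180 s compound exposure, an EC80 dopamine challenge follows with another 180 s kinetic read to detect antagonism.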
D2 ag-1 – D2 dopamine receptor (human) agonism; P14416; HEK293 T-REx D2 cells, calcium flux agonist mode; activation, % at 2 µM; actives 0.53% (n = 340,000); AID 485358;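 active means activation over 3 SD above normal in the single-dose calcium agonist read, cut at about 30% in these data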; further: 0% is about no effect
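Agonism is scored from calcium flux in a force-coupled, inducible HEK293 cell line expressing D2, read kinetically for 180 s after compound addition against dopamine controls.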
D2 ag-2 – agonists of human D2 dopamine receptor (beta-arrestin) | P14416 | DiscoveRx PathHunter D2 beta-arrestin, luminescence, 90 min; 100% = 57 uM dopamine signal | activation, % (test concentration not listed) | actives 0.084% (n = 360,000); in the data active means activation above about 40%; inconclusive means between about 15% and that limit
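Agonist mode: compounds alone added to overnight-plated D2 PathHunter cells for 90 min at 37 C, with 57 uM final dopamine (EC100) defining full response. Beta-arrestin recruitment detected by chemiluminescent reagent, read after 1 h at ambient temperature.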
The depositor's hits bear a star; ? = inconclusive; / = not tested or not shown. Sampled rows, rich in hits. Any-hit rate of the full collection: about 2.4%.

SMILES	D2 PAM-1	D2 PAM-2	D2 antag	D2 ag-1	D2 ag-2
C=CCn1c(=S)[nH]c2scc(-c3ccc(C)o3)c2c1=O	11.2	-3.1	31.8*	1.8	-3.4
CCOC(=O)c1c(C)oc2c1c(C(c1ccccc1)N1CCOCC1)c(O)c1ccccc12 (stereo not drawn)	-2.6	?	57.4*	-1.6	-2.3
O=C(CCNC(=O)c1ccccc1)NC1CCCc2ccccc21 (stereo not drawn)	3.8	0.0	-9.0	/	2.1
COc1ccccc1N1CCN(/N=C/c2cccc(OC)c2O)CC1	-5.1	-6.3	58.9*	-2.6	-8.9
C/C(=N\NC(=O)c1ccccc1F)c1ccc2c(c1)Nc1ccccc1S2	-2.5	87.2*	-4.4	0.1	?
N#CC1(Nc2ccc([N+](=O)[O-])cc2)CCCC1	/	-13.8	/	/	-5.3
CCOC(=O)C1=C(COC(=O)C(CC)c2ccccc2)NC(=O)NC1C (stereo not drawn)	30.1*	-1.7	8.0	0.0	0.1
N/C(=N\OC(=O)c1ccc2c(c1)OCO2)c1cccc(Br)c1	-3.6	106.3*	-2.4	0.2	?
Cc1ccc(Cl)cc1-n1c(=O)cc(N2CCN(c3ccc(F)cc3)CC2)[nH]c1=O	10.0	/	/	-1.1	/
COc1cccc(N(C(C)=O)c2nc(C)cc(C)c2C#N)c1	/	-1.8	36.4*	1.0	-0.7
CCC(=O)N(Cc1ccco1)Cc1cc2cccc(C)c2n2nnnc12	-2.7	-7.8	34.0*	1.3	6.7
CSc1cccc(NC(=O)CCCNC(=O)c2ccc(Cl)cc2)c1	-23.1	-13.8	44.6*	-0.9	-1.6
O=c1[nH]c2ccccc2nc1/C=C(\O)c1cccs1	-1.9	-6.5	1.7	65.0*	-1.8
C#CCOCCOCCOCCNc1nc(N2CCN(C(=O)[C@H]([C@@H](C)CC)n3cc(CCCN=C(N)N)nn3)CC2)nc(N2CCN(C(=O)[C@H](CCCCN)n3cc(CCCC)nn3)CC2)n1	2.3	-9.9	4.8	0.3	-3.2
O=C(Nc1nnc(SCC(=O)N2CCCCC2)s1)C1CCCCC1	37.2*	5.1	7.5	0.3	-2.6
CN(C)CC(C)(C)CNc1ccc(S(=O)(=O)N2CCCC2)cn1	/	-2.1	/	/	0.9
Cc1[nH]c(=O)[nH]c(=O)c1C1N2CC3(C(C)C)CN1CC(C(C)C)(C2)C3=O (stereo not drawn)	-1.0	/	/	/	/
CCC(C)C(NC(=O)C1CCC(=O)N1C(=O)OCc1ccccc1)C(=O)NC(Cc1ccccc1)C(N)=O (stereo not drawn)	/	2.4	-20.2	1.6	4.9
O=C(CCNC(=O)C1CCN(S(=O)(=O)c2ccc(F)cc2)CC1)NCc1ccc(F)cc1	3.6	2.9	32.7*	0.6	4.2
O=[N+]([O-])c1cc(Cl)ccc1NCCNc1ncc(C(F)(F)F)cc1Cl	-11.5	7.6	36.2*	-0.3	-5.7
O=C(COc1cc2oc(=O)c3c(c2cc1Cl)CCC3)Nc1ccc(CN2CCOCC2)cc1	30.4*	-0.9	-6.5	0.1	2.1
COc1cc(OC)c(N(C)C(=O)c2c(C)oc3ncnc(N4CCCCC4)c23)cc1Cl	2.3	/	/	-1.2	/
COc1ccc(-n2ccn(CC(=O)NCCc3ccccc3)c(=O)c2=O)cc1OC	3.9	/	/	0.1	/
COc1cc(C(=O)NCC(c2cccs2)N(C)C)cc(Cl)c1OC(C)C (stereo not drawn)	-14.9	-30.4	34.5*	0.5	-3.6
O=C(N1CCOCC1)n1nnc2ccccc21	1.0	-1.6	2.2	-1.9	-0.6
SMILES	D2 PAM-1	D2 PAM-2	D2 antag	D2 ag-1	D2 ag-2
COc1ccc(OC)c(S(=O)(=O)Nc2ccc3c(c2)C(=O)OC3)c1	-1.6	2.2	5.6	0.3	1.0
Cc1coc2c(C)c3oc(=O)c(CCC(=O)NCCCN4CCOCC4)c(C)c3cc12	3.1	-49.4	-11.1	0.0	-2.7
O=C(O)c1cccc2c1C(=O)c1cc([N+](=O)[O-])cc([N+](=O)[O-])c1-2	/	7.9	/	/	73.7*
COC(=O)CC(NS(=O)(=O)c1cccs1)c1ccccc1Cl (stereo not drawn)	-3.8	-5.0	34.7*	0.0	-4.9
C/C(=N/NC(=O)c1nnn(-c2nonc2N)c1-c1ccccc1)c1ccncc1	-9.8	-4.0	-1.8	2.3	1.8
CCSc1nnc(-c2sc3nnc(-c4ccccc4)c(-c4ccccc4)c3c2N)o1	-2.0	-14.1	-26.8	39.3*	-3.9
Cc1cc(NC(=O)c2ccc(-c3ccc(Br)cc3)o2)cc(-c2nc3ncccc3o2)c1O	10.8	/	/	-0.2	/
CN1CCN(c2nc(-c3ccccc3)cc(C(F)(F)F)n2)CC1	-7.5	-35.6	75.4*	-0.5	-2.7
COc1ccc(NC(=O)C2(c3ccc(NC(=O)c4ccc(OC)c(OC)c4)cc3)CCCC2)cc1	-2.6	-2.0	18.7	0.0	5.1
CCOC(=O)C1CCCN(C/C=C/c2ccccc2)C1 (stereo not drawn)	-21.3	-24.5	30.5*	5.5	4.8
CN(C)/C=C1\Oc2ccc3ccccc3c2C1=O	6.7	-3.0	-4.6	-3.3	2.5
CCOC(=O)c1cccc(NC(=O)CCn2c(=O)oc3ccccc32)c1	-14.0	-5.5	32.1*	-2.2	-0.8
O=c1c(CN2CCN(Cc3ccccc3F)C(CCO)C2)coc2ccccc12 (stereo not drawn)	0.6	-11.2	-19.0	9.4	3.3
CCCNC(=O)C1=C(C)C(=O)OC12CCC(C)CC2 (stereo not drawn)	15.0	-0.8	-5.4	0.4	-0.8
CC1CCN(c2nc(-c3ccccc3)cc(C(F)(F)F)n2)CC1	4.5	9.6	5.3	0.3	-1.3
CC1CCN(CC(=O)NC2CCCCC2)CC1	-13.3	-3.1	16.3	33.6*	0.9
Cc1ccc2cc(C#N)c(SCC(=O)NCC3CCCO3)nc2c1 (stereo not drawn)	0.5	-33.3	5.8	-0.5	-3.5
Cc1cc(Br)ccc1OCCOCCN1CCCC1	-15.4	-85.6	43.1*	0.3	-0.8
CCC(=O)N1CCc2cc(Br)cc(S(=O)(=O)N3CCCC(C(=O)Nc4cccc(F)c4)C3)c21 (stereo not drawn)	-6.6	/	/	/	/
COc1ccc(COc2ccccc2C(=O)NCc2ccccc2)cc1F	2.1	-9.2	41.5*	-0.7	5.3
O=C(CSc1nc2c(cnn2-c2cccc(Cl)c2)c(=O)[nH]1)NCC1CCCO1 (stereo not drawn)	3.5	0.9	38.7*	-0.3	8.2
CCCCCc1cc(=O)oc2c(C(CCN3CCN(c4ccccc4)CC3)c3ccc4c(c3)OCO4)c(OC)cc(OC)c12 (stereo not drawn)	-8.5	2.0	50.1*	17.3	13.6
CCOc1ccc(CNC(=O)c2cnc3sc(N4CCOCC4)nn3c2=O)cc1OC	9.1	/	/	-0.3	/
CCS(=O)(=O)c1ccc2oc(Nc3ccc(OC)cc3)nc2c1	-3.0	3.5	34.0*	-0.6	-3.6
CC1(NC(=O)c2cccc(S(=O)(=O)N3CCCc4ccccc43)c2)CCS(=O)(=O)C1 (stereo not drawn)	-1.4	10.4	-39.8	0.5	-0.8
CC1CCc2cc(F)ccc2N1C(=O)C12CCC(C)(C(=O)O1)C2(C)C (stereo not drawn)	-5.4	0.7	32.0*	0.0	-3.2
COC(=O)C(C)(C)ONC(=O)Nc1ccccc1[N+](=O)[O-]	8.1	1.8	-14.4	2.9	6.2
C[C@@H]1NC(=O)c2cc([N+](=O)[O-])cc(I)c2OCC[C@@H](C(N)=O)NC(=O)[C@H](CCCCN)NC1=O	5.9	-7.3	-1.5	0.0	-1.3
